A selection: hits, their analogues and other compounds. The true share with any hit is near 2.8%.
FEN1 inh-1 = human FEN1 inhibition | P39748 | Recombinant FEN1 flap cleavage, fluorescence, 15 min | Potency, µM (highest dose often 114 µM), inactives show at the highest dose activity change, negative = inhibition, actives largely listed as inhibitors | 390,000 tested, 0.35% active | AID 588795; also: potency is read from the fitted curve at half-maximal effect; % is scaled to controls: 0 for no effect and ±100 for the full control effect; nearly all actives have a fitted effect of over 65% in size
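With each library titrated from low to high concentration, compounds met 10 nM FEN1 for 15 min at room temperature before 50 nM substrate was added; readings at 0 and 15 min fed four-parameter Hill curve fits.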
Pol kappa inh-1 = blocks human DNA polymerase kappa activity; AID 588579; 400,000 tested, 0.53% active; purified Pol kappa, fluorescent DNA synthesis assay, 10 min; Q9UBT6; Potency, µM (top dose mostly 107 µM), for inactives: at the top dose activity, negative = inhibition, hits mostly inhibitors; also: potency is read from the fitted curve at half-maximal effect; % is scaled to controls: 0 for no effect and ±100 for the full control effect
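Readout: fluorescence, taken kinetically at 0 and 10 min. Conditions: 10 nM Pol kappa, 15 min RT compound preincubation, 50 nM substrate final. Controls: enzyme-free buffer wells.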
Pol eta inh-1 = inhibitors of human DNA polymerase eta; Potency, µM (top dose mostly 114 µM), for the others: at the highest dose activity change, negative = inhibition, hits mostly inhibitors; Q9Y253; 390,000 tested, 1.2% active; recombinant Pol eta, fluorescent DNA replication assay; AID 588591; also: potency is read from the fitted curve at half-maximal effect; % is scaled to controls: 0 for no effect and ±100 for the full control effect
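Pol eta at 10 nM preincubated with compounds 15 min at room temperature; reaction started with fluorescent substrate (50 nM final) and read kinetically at 0 and 10 min.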
POLI inh = DNA polymerase iota (human) inhibition | Q9UNA4 | Pol iota fluorescent replication assay, 10 min | Potency, µM (series often up to 115 µM), for inactives: top-dose activity, negative = inhibition, usual class: inhibitors | 390,000 tested, 1% active; also: potency is read from the fitted curve at half-maximal effect
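Fluorescent replication assay read twice, at 0 min and 10 min after adding 50 nM (final) substrate. Enzyme (10 nM) and compounds were first incubated 15 min at room temperature; enzyme-free buffer wells were negative controls.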
POLB inh = blocks human DNA polymerase beta activity | 340,000 tested, 1.3% active | Pol beta primer extension/strand displacement, fluorescence kinetic | P06746 | AID 485314 | Potency, µM (highest dose often 114 µM), for the others: at the highest dose activity change, negative = inhibition, actives largely listed as inhibitors; also: potency is read from the fitted curve at half-maximal effect; % is scaled to controls: 0 for no effect and ±100 for the full control effect
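Pol beta (10 nM) and compounds were preincubated 15 min at room temperature, then 50 nM substrate (final) started primer extension/strand displacement. Reads were taken at 0 and 10 min; concentration-response data were fitted to a four-parameter Hill equation.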
PI5P4K alpha inh = blocks human PI5P4K alpha kinase activity. P48426. PI5P4Kalpha enzyme, ADP-Glo luminescence, 60 min; stronger effect = lower value. max response, %. 330,000 tested, 1.2% active; active = max response of -50% or lower; inconclusive = between -30% and -50%; inactive = -30% or higher; also: value at the top dose of about 77 µM; % is scaled to controls: 0 for no effect and ±100 for the full control effect
Target sequence (P48426 whole entry, looked up): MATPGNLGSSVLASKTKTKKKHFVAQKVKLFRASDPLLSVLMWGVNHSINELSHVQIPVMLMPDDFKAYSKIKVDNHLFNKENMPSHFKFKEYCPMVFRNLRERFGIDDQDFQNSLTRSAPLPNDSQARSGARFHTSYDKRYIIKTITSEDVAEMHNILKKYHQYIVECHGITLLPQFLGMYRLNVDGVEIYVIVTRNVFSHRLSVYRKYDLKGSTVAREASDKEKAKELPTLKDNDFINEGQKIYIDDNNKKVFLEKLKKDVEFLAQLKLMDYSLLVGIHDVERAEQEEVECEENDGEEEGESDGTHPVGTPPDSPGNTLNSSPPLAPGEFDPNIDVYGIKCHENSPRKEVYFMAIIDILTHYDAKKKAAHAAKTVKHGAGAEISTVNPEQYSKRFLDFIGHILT
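Quantitative HTS of the MLSMR library against PI5P4Kalpha with substrate. ATP added last at 5 microM final; room temperature, 60 minutes. Remaining ATP depleted, ADP converted and read as luminescence.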
PGK validate = TbPGK inhibition, hit validation | shares compounds with Pol kappa inh-1 | TbPGK coupled GAPDH assay, Kinase-Glo luminescence | Potency, µM (highest dose often 57.5 µM), for the others: at the highest dose activity change, negative = inhibition, actives largely listed as inhibitors | 500 tested, 79% active | AID 686980; also: potency is read from the fitted curve at half-maximal effect; % is scaled to controls: 0 for no effect and ±100 for the full control effect; nearly all actives have a fitted effect of over 65% in size
Target sequence (P07378 whole entry, looked up): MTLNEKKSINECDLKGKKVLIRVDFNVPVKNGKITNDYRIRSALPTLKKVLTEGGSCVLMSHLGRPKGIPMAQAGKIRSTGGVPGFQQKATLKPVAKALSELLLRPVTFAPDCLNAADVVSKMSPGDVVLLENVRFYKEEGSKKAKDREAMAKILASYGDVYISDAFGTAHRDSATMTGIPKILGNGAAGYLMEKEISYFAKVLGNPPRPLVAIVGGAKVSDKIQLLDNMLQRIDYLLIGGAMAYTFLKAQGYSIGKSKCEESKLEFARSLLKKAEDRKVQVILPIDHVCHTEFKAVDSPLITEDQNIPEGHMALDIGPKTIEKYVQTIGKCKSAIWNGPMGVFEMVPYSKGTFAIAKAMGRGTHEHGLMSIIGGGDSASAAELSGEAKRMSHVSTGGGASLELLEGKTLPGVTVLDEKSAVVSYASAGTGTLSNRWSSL
POLI cherry-pick = Human Pol iota inhibitor confirmatory assay. shares compounds with Pol kappa inh-1. AID 720496. Potency, µM, hits mostly inhibitors. Pol iota primer extension, TAMRA/BHQ fluorescence. 1,500 tested, 77% active; also: potency is read from the fitted curve at half-maximal effect
Pol kappa inh-2 = confirmation of human DNA polymerase kappa inhibitors; shares compounds with Pol eta inh-1; purified Pol-kappa, fluorescent strand-displacement substrate; Potency, µM, hits mostly inhibitors; 920 tested, 76% active; also: potency is read from the fitted curve at half-maximal effect
Pol eta inh-2 = Pol eta (human) inhibition, cherry-pick confirmation; 2,600 tested, 64% active; Pol eta primer extension, TAMRA/BHQ fluorescence, 10 min; Potency, µM, hits mostly inhibitors; AID 720502; shares compounds with Pol eta inh-1; also: potency is read from the fitted curve at half-maximal effect
FEN1 inh-2 = FEN1 inhibition, cherry-pick retest. shares compounds with FEN1 inh-1. FEN1 flap cleavage, TAMRA/BHQ2 fluorogenic DNA substrate. Potency, µM, hits mostly inhibitors. 880 tested, 79% active. AID 720498; also: potency is read from the fitted curve at half-maximal effect; nearly all actives have a fitted effect of over 60% in size
* marks the source's active call; other numbers are inactive results; ? = inconclusive; / = not tested or not shown; [ ] = dose if it differs, or a comment. Unless noted, calls follow the shape of the dose curve; as a rule, active = well fitted curve in the direction sought with a large enough effect; inconclusive = small, poorly fitted or top-dose-only effect, or another doubt; inactive = no such curve, though single readings can be large; an effect the other way counts as inactive or inconclusive.

SMILES | FEN1 inh-1 | Pol kappa inh-1 | Pol eta inh-1 | POLI inh | POLB inh | PI5P4K alpha inh | POLI cherry-pick | Pol eta inh-2 | FEN1 inh-2 | others
Cc1ccn2c(=O)c(C(=O)NCCc3ccc(S(N)(=O)=O)cc3)c(O)nc2c1 | 7.1% | -6.5% | -9.9% | 12.7% | 7.5% | / | / | / | /
COc1cc(/C=C/c2nc3ccccc3c(=O)[nH]2)cc(Cl)c1O | ? | -0.6% | ? | 32.7% | ? | 4.9 | ? | / | ?
CC12CCCC[C@@H]1CCC1C2CCC2(C)C1CC[C@@]2(O)CNCCO (stereo partly specified) | -0.2% | -0.8% | -21.2% | 35.8% | 22.6% | 5.5 | / | / | /
O=C(O)COc1ccc(/C=N/NC(=O)c2ccc(-c3csc(Nc4ccc(Cl)cc4)n3)cc2)cc1 | ? | 7.94µM* | 2.51µM* | 2.82µM* | ? | -69.2* | 2.99* | 10.7* | 30.1*
CCOc1cc(/C=N/NC(=O)c2ccc(-c3csc(Nc4ccc(C)cc4)n3)cc2)ccc1OCC(=O)O | 50.1µM* | 31.6µM* | 17.8µM* | 8.91µM* | 5.01µM* | ? | 29.9* | 75.7* | 53.6* | PGK validate=11.6µM*;Pol kappa inh-2=18.9*
Cc1ccc(S(=O)(=O)NC(C)(C)CN2CCC(Cc3ccccc3)CC2)cc1 | 1.8% | -3.0% | -11.4% | -10.4% | 0.8% | 1.4 | / | / | /
O=C(N/N=C/c1ccc(F)cc1)c1cc(-c2ccco2)nc2ccccc12 | 79.4µM* | 14.1µM* | 1.58µM* | 7.94µM* | 3.55µM* | -110.6* | 7.52* | 21.3* | / | PGK validate=8.19µM*;Pol kappa inh-2=10.6*
Nc1nonc1-c1nc2ccccc2n1CC(=O)N/N=C/c1ccc(-c2cccc(C(=O)O)c2)o1 | 44.7µM* | ? | 17.8µM* | 17.8µM* | 20µM* | -59.5* | 75.2* | 23.9* | 37.9*
COc1ccc(CC(=O)Nc2sc3c(c2C(=O)Nc2ccc(C)cc2)CCCCC3)cc1 | 7.8% | -16.4% | ? | -21.5% | ? | / | / | ? | / | Pol kappa inh-2=?
CC(/C=C1\SC(=S)N(c2ccc(C(=O)O)cc2)C1=O)=C\c1ccccc1 | -1.2% | -37.4% | 22.4µM* | 20µM* | -23.8% | -56.5* | 37.7* | 42.6* | /
Cc1ccn2cc(CCNC(=O)COc3ccccc3)nc2c1 | 19.9% | -8.7% | -34.5% | 27.1% | 5.6% | -17.9 | / | / | /
Cc1c2oc3c(C)ccc(C(=O)NC4C(=O)NC(C(C)C)C(=O)N5CCCC5C(=O)N(C)CC(=O)N(C)C(C(C)C)C(=O)OC4C)c3nc-2c(C(=O)NC2C(=O)NC(C(C)C)C(=O)N3CCCC3C(=O)N(C)CC(=O)N(C)C(C(C)C)C(=O)OC2C)c(N)c1=O (stereo unspecified) | / | 4.8%[19.4 µM] | / | / | / | / | / | / | /
O=C1C=CC(=O)c2c(O)c(N3CCN(CCOCCO)CC3)c(Br)c(O)c21 | 31.6µM* | 28.2µM* | 0.794µM* | ? | / | -54.7* | 2.12* | 7.57* | 33.8* | Pol kappa inh-2=2.99*
Nc1ccc(O)c2c1C(=O)c1ccccc1C2=O | 35.5µM* | 28.2µM* | 8.91µM* | 39.8µM* | 2.82µM* | -96.5* | 18.9* | 21.3* | 42.6* | PGK validate=11.6µM*;Pol kappa inh-2=3.36*
CCN(CC)c1ccc2nc3ccc(N)cc3[n+](-c3ccccc3)c2c1 | 44.7µM* | 22.4µM* | ? | 79.4µM* | / | ? | 18.9* | 75.7* | 47.8* | PGK validate=13µM*;Pol kappa inh-2=47.4*
COc1ccc(Br)cc1CNC(=O)CN1C(=O)c2cccnc2Oc2ccc(C)cc21 | -12.4% | -16.0% | ? | ? | 32.6% | / | ? | / | /
CC[C@@H]1Cc2[nH][nH]c(=O)c2[C@H](c2ccc(Cl)cc2)O1 | / | / | / | / | / | -7.5 | / | / | /
COc1ccccc1/C=C/c1onc(C)c1S(=O)(=O)N1CCC(C(=O)N2CCC(C)CC2)CC1 | 10.1% | -5.3%[60.1 µM] | -16.4% | 15.5% | -1.8% | / | / | / | /
COc1ccc(/C=C2/SC(=S)N(c3ccc(S(=O)(=O)Nc4nccs4)cc3)C2=O)cc1 | 50.1µM* | 50.1µM* | 25.1µM* | 22.4µM* | -21.7% | -67.3* | ? | 67.5* | 60.1*
Cc1cc(C)c(S(=O)(=O)/N=C2/C=C(Sc3ncn[nH]3)C(=O)c3ccccc32)cc1C | 50.1µM* | ? | 12.6µM* | 1µM* | 79.4µM* | -80.0* | 16.8* | 23.9* | 33.8*
O=C(OCC(=O)N1CCCCC1)c1cc2ccccc2cc1O | 2.2% | -10.3% | -14.5% | 8.4% | 3.1% | 1.8 | / | / | /
O=C(Nc1ccc(NC(=O)c2ccco2)c(Cl)c1)c1ccc2c(c1)OCCO2 | -28.6% | ? | ? | ? | ? | 1.4 | ? | / | /
Cc1cc(NC(=O)CC2(CC(=O)O)CCCC2)n(C)n1 | 18.9% | -0.2% | -0.7% | 5.5% | -10.0% | 3.3 | / | / | /
Cc1cc(=O)n(CC(=O)NC(C)c2ccccc2)c2c1c(C)nn2C (stereo unspecified) | -0.2% | ? | 39.8µM* | -22.8% | 31.6µM* | / | 67* | 84.9* | /
Cc1cc2[nH]c3c(c[n+](C)c4ccccc34)c2cc1C | ? | 25.1µM* | ? | 4.47µM* | 1.26µM* | -16.4 | 15* | / | 3.79*
SMILES | FEN1 inh-1 | Pol kappa inh-1 | Pol eta inh-1 | POLI inh | POLB inh | PI5P4K alpha inh | POLI cherry-pick | Pol eta inh-2 | FEN1 inh-2 | others
Cn1nc(C2CC2)cc1NC(=O)C1(C)CCN1C(=O)CCc1ccccc1 (stereo unspecified) | / | / | / | / | / | -3.8 | / | / | /
CCn1cc(C(=O)O)c(=O)c2cc(F)c(N3CCN(C(=S)Nc4ccccc4OC)CC3)cc21 | -28.3% | 4.7% | 9.7% | -8.5% | 0.0% | 2.6 | / | / | /
O=C(O)c1ccc(-n2cccc2/C=N\NC(=O)c2cc3cc(Br)ccc3o2)cc1 | ? | 14.1µM* | 3.16µM* | 7.08µM* | ? | -92.7* | 2.99* | 5.36* | ? | PGK validate=9.19µM*
O=C(O)CC(C(=O)O)N1C(=O)/C(=C/C=C/c2ccco2)SC1=S (stereo unspecified) | ? | -96.4% | 0.891µM* | 1.58µM* | 0.794µM* | -54.7* | 5.32* | 3.01* | 10.7* | PGK validate=2.91µM*
Cc1nc2c3ccccc3nc(NNC(=O)CCC(=O)N3CCN(c4cc(Cl)ccc4C)CC3)n2n1 | 11.7% | -15.6% | -17.1% | -9.7% | 6.3% | / | / | / | /
O=C1NC2c3c(Cl)sc(Cl)c3C(=O)C2O1 (stereo unspecified) | ? | ? | 3.16µM* | 25.1µM* | / | ? | 4.23* | 6.01* | ? | Pol kappa inh-2=2.67*
